Bioassay records deposited in PubChem BioAssay by National Center for Advancing Translational Sciences (NCATS).
BAZ2B inh – BAZ2B (human) inhibition; Potency, µM (doses to about 114 µM), actives largely listed as inhibitors; AlphaScreen BAZ2B-H3K14Ac peptide displacement; actives 4.4% (n = 360,000); also: nearly all actives have a fitted effect of over 60% in size
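Multi-concentration screen (max 110 uM) measuring displacement of acetylated histone H3 peptide from BAZ2B by AlphaScreen, using 50 nM protein, 50 nM peptide and 10 ug/mL streptavidin donor plus Ni-chelate acceptor beads.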
HP1b chromo inh – HP1-beta chromodomain-methylated histone interaction inhibition; Potency, µM (highest dose often 114 µM), actives largely listed as inhibitors; P83916; AID 540317; AlphaScreen HP1-beta / biotin-H3K9me3 peptide binding; actives 0.56% (n = 390,000); also: nearly all actives have a fitted effect of over 70% in size
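AlphaScreen: HP1-beta (50 nM) preformed 30 min with biotin-H3(1-18)K9me3 peptide (50 nM) in PBS pH 7.4, 0.01% Tween-20. Compound added for 30 min at RT, then streptavidin donor/nickel chelate acceptor beads (10 ug/mL) for 30 min.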
Sfp PPTase inh – Sfp phosphopantetheinyl transferase inhibition; Q9F4F7; Biochemical Sfp PPTase activity, qHTS; Potency, µM, hits mostly inhibitors; actives 3.5% (n = 310,000);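 also: the enzyme is Sfp with the accession as filed and its product quenches rhodamine fluorescence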
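Buffer: 50 mM Hepes-Na pH 7.6, 10 mM MgCl2, 0.01% Nonidet P-40, 0.01% BSA. Enzyme 15 nM, pre-exposed to compound 15 min; substrates then added and fluorescence change tracked over 30 min.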
PLK1 PBD block – inhibitors of human PLK1 polo-box domain binding | Potency, µM, most hits filed as inhibitors | P53350 | AID 720504 | actives 2.8% (n = 360,000) | Plk1 PBD binding of FITC phosphopeptide, fluorescence polarization; also: series mostly up to about 57 µM; nearly all actives have a fitted effect of over 65% in size
Target sequence (P53350 whole entry, looked up, the tested form may be a part): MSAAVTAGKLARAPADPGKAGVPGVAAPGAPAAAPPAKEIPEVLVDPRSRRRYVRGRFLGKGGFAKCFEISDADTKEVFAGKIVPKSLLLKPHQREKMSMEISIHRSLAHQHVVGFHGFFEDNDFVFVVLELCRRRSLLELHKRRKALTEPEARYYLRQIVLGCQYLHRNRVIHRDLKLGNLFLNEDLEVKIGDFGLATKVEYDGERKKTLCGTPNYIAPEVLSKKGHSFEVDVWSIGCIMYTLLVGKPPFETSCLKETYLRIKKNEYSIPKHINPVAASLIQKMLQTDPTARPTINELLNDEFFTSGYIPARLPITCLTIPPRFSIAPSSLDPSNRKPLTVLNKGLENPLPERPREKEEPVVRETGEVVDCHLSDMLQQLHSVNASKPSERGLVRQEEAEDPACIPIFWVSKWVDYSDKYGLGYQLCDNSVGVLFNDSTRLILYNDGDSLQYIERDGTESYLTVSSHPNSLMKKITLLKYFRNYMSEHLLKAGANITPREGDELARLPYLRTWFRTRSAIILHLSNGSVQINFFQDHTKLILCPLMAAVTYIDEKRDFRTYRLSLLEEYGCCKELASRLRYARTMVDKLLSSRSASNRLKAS
G9a inh – G9a (human) methyltransferase inhibition; actives 8.8% (n = 350,000); G9a H3K9 monomethylation, AlphaScreen, 2 h; Q96KQ7; Potency, µM (doses to about 102 µM), most hits filed as inhibitors; also: nearly all actives have a fitted effect of over 75% in size
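Step 1: enzyme (final 20 nM) with compound, 15 min RT. Step 2: substrate peptide 500 nM and SAM 20 uM, 2 h RT. Step 3: anti-H3K9me1 antibody and AlphaScreen beads, 10 min, then plate read.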
JMJD2A Tudor inh – inhibitors of human JMJD2A Tudor domain. O75164. AlphaScreen JMJD2A-Tudor / H3K4me3 peptide binding. Potency, µM (doses to about 114 µM), hits mostly inhibitors. actives 4.4% (n = 390,000). AID 504339; also: nearly all actives have a fitted effect of over 50% in size
Large screens that a line does not name were inactive. Only some compounds are listed: those with a hit (about 12% of all), similar ones and a draw of the others. Calls follow the shape of the dose curve; as a rule, active = well fitted curve in the direction sought with a large enough effect; inconclusive = small, poorly fitted or top-dose-only effect, or another doubt; inactive = no such curve, though single readings can be large; an effect the other way counts as inactive or inconclusive.

Cc1ccc(NC(=O)c2ccc3c(c2)CCN3S(C)(=O)=O)cc1C	PLK1 PBD block 3µM, JMJD2A Tudor inh 16µM
O=C(NCc1ccccc1Cl)C1CCCN(C(=O)c2cnn(-c3ccccc3)c2-n2cccc2)C1 (stereo unspecified)	none (no result: Sfp PPTase inh, PLK1 PBD block)
CN(C)S(=O)(=O)c1cccc(C(=O)N=C2N=C3C=CC(Cl)=CN3Cc3ccccc32)c1	none
CCC(=O)N1CCc2cc(S(=O)(=O)CCC(=O)N3CCN(c4ccc(F)cc4)CC3)ccc21	none
O=C(/C=C/c1ccccc1)NC(=S)NNC(=O)c1ccco1	G9a inh 10µM
Cc1ccc(NC(=S)NNC(=O)CSc2nnc(-c3ccc(Cl)cc3)n2C2CCCCC2)cc1	JMJD2A Tudor inh inconclusive
O=C(NCCCn1ccnc1)C(=O)NCC1OCCCN1S(=O)(=O)c1ccc(F)cc1 (stereo unspecified)	BAZ2B inh 50µM
O=C(c1cc(-c2ccc(Cl)c(Cl)c2)on1)N1CCCCCC1	none
CCOc1ccc2[nH]c(=O)c(CN(Cc3ccco3)Cc3nnnn3Cc3ccccc3)cc2c1	G9a inh inconclusive
O=C(NCc1n[nH]c(=S)n1-c1ccc(F)cc1)c1ccc(S(=O)(=O)N2CCCCC2)cc1	G9a inh 2.5µM, JMJD2A Tudor inh inconclusive
CCOc1cc(C(=S)N2CCCC2)ccc1O	HP1b chromo inh inconclusive, Sfp PPTase inh 35µM, PLK1 PBD block 19µM (no result: G9a inh)
N#C/C(=C\c1ccc(O)c(O)c1)C(=O)N1CCCC1	Sfp PPTase inh 63.1µM, G9a inh 12.6µM, JMJD2A Tudor inh inconclusive (no result: BAZ2B inh)
COc1ccc(-c2ccc(CN3C(C)C(=O)N(Cc4cn(CCC5OCCO5)nn4)CCS3(=O)=O)cc2)cn1 (stereo unspecified)	none (no result: BAZ2B inh, HP1b chromo inh, Sfp PPTase inh, G9a inh, JMJD2A Tudor inh)
COc1ccccc1NC(=O)c1ccccc1NC(=O)c1ccccc1	none (no result: Sfp PPTase inh, PLK1 PBD block)
O=C(O)c1ccc2c(c1)C(=O)N([C@H](Cc1c[nH]c3ccccc13)C(=O)O)C2=O	none (no result: HP1b chromo inh, PLK1 PBD block)
Fc1ccc(N=Cc2ccc[nH]2)cc1	none
Oc1ccc(Br)cc1/C=N/n1c(C2CCCCC2)n[nH]c1=S	BAZ2B inh inconclusive, PLK1 PBD block 27µM, G9a inh 50µM, JMJD2A Tudor inh inconclusive
CCOc1ccc(Cn2nnc3c(=O)[nH]c(C4CCN(C(=O)c5ccccc5)CC4)nc32)cc1	G9a inh inconclusive, JMJD2A Tudor inh inconclusive (no result: Sfp PPTase inh, PLK1 PBD block)
CC(C)(C)c1ccc(S(=O)(=O)/C=C/C#N)cc1	G9a inh 0.95µM (no result: BAZ2B inh, HP1b chromo inh, Sfp PPTase inh, PLK1 PBD block, JMJD2A Tudor inh)
COC(=O)c1cc2sc(C)cc2n1Cc1nc(-c2ccc(C)cc2)oc1C	none (no result: Sfp PPTase inh, PLK1 PBD block)
CCC(C)n1ncn(-c2ccc(N3CCN(c4ccc(O)cc4)CC3)cc2)c1=O (stereo unspecified)	HP1b chromo inh inconclusive, G9a inh 7.9µM, JMJD2A Tudor inh 89µM
Cc1ccc(C2=C(O)c3ccccc3C(=O)C2=O)cc1	BAZ2B inh inconclusive (no result: G9a inh)
O=C(CCC1N=C2c3ccccc3N=C(SCc3cccc(F)c3)N2C1=O)NCc1ccc(F)cc1 (stereo unspecified)	none (no result: Sfp PPTase inh, PLK1 PBD block)
COc1ccc(CN2CCNC(=O)C2CC(=O)N(C)CC2CCOCC2)cc1C (stereo unspecified)	G9a inh 79µM
CCOc1ccc2nc(SCC(=O)NCc3ccc(OC)c(OC)c3)[nH]c2c1	PLK1 PBD block 27µM
O=C(NCCc1ccccc1)c1c[nH]c2c(F)cccc2c1=O	PLK1 PBD block 27µM, JMJD2A Tudor inh inconclusive
CCOC(=O)CSc1nc2c(sc3ccccc32)c(=O)n1Cc1ccc(OC)cc1	none (no result: Sfp PPTase inh, PLK1 PBD block)
CCOC(=O)c1c(N2C(=O)Nc3cc(Cl)c(Cl)cc3N2O)sc2c1CCCCC2	BAZ2B inh inconclusive, HP1b chromo inh inconclusive, PLK1 PBD block 13µM, JMJD2A Tudor inh 79µM (no result: G9a inh)
CC(C)(C)c1ccc(OCc2ccc(C(=O)N/N=C/c3ccc(O)c(O)c3)cc2)cc1	BAZ2B inh 31.6µM, HP1b chromo inh inconclusive, G9a inh inconclusive, JMJD2A Tudor inh inconclusive
COc1ccc2c(c1)Cc1sc(NC(=O)c3cccnc3)nc1-2	G9a inh 44.7µM
COC(CNC(=O)C1CCN(C(=O)c2cc3oc(C)cc3n2Cc2c(F)cccc2Cl)CC1)OC	Sfp PPTase inh 45µM, G9a inh 32µM
O=C1NC(=S)S/C1=C\c1coc2ccc(O)cc2c1=O	BAZ2B inh inconclusive, PLK1 PBD block inconclusive, G9a inh 45µM
O=C(Cn1c(=O)n(Cc2ccccc2)c(=O)c2sc3ccccc3c21)Nc1ccc(F)cc1	none (no result: Sfp PPTase inh, PLK1 PBD block)
CCOc1ccc(C(c2nnnn2Cc2ccccc2)N2CCN(C(=O)c3ccco3)CC2)cc1 (stereo unspecified)	none (no result: BAZ2B inh, Sfp PPTase inh, G9a inh)
CC(=O)c1cc(-c2ccc(F)cc2)n(CCC(=O)NCc2ccc(C)cc2)c1C	none (no result: Sfp PPTase inh, PLK1 PBD block)
COC(=O)C1Cc2c([nH]c3ccccc23)C2(CCN(Cc3ccccc3)CC2)N1 (stereo unspecified)	BAZ2B inh inconclusive, G9a inh 45µM, JMJD2A Tudor inh inconclusive
COC(=O)c1ccc(N2CCCCC2)c(N)c1	none (no result: G9a inh)
CCOC(=O)c1cnc2c(ccc3ccccc32)c1Nc1cccc(Cl)c1	none (no result: Sfp PPTase inh, PLK1 PBD block)
Cc1cccc(NC(=O)CCc2c(C)nc3c(c(C)nn3C(C)(C)C)c2C)c1C	none (no result: Sfp PPTase inh, PLK1 PBD block)
O=[N+]([O-])c1cccc(OCCN2CCC(Cc3ccccc3)CC2)c1	BAZ2B inh 56µM, HP1b chromo inh inconclusive, G9a inh 11µM, JMJD2A Tudor inh 14µM
CN(CCN(C)C(C)(C)C)C(=O)C(c1ccccc1)c1ccccc1	BAZ2B inh inconclusive, HP1b chromo inh inconclusive, G9a inh inconclusive, JMJD2A Tudor inh 20µM
O=C(Nc1cccc(F)c1)N1CCCC2(CCN(C(=O)c3cc(C(F)(F)F)cc(C(F)(F)F)c3)CC2)C1	none (no result: BAZ2B inh, HP1b chromo inh, PLK1 PBD block, JMJD2A Tudor inh)
Cc1ccn2c(c1)nc(=S)n2C(=O)c1ccco1	Sfp PPTase inh inconclusive, G9a inh 10µM (no result: HP1b chromo inh, PLK1 PBD block, JMJD2A Tudor inh)
CCOC(=O)c1c(N)sc2c1CCC(C)C2 (stereo unspecified)	BAZ2B inh inconclusive, Sfp PPTase inh 50µM, PLK1 PBD block inconclusive, G9a inh inconclusive
COc1ccccc1N1CCN(CCCCN2C(=O)C3CCCCN3C2=O)CC1 (stereo unspecified)	PLK1 PBD block 8.4µM, JMJD2A Tudor inh inconclusive
COc1ccccc1NC(=S)N(CCc1c(C)[nH]c2ccccc12)Cc1cccs1	G9a inh inconclusive, JMJD2A Tudor inh inconclusive
Cc1c(Br)cc(C(=O)NCc2ccco2)c(C)c1C	BAZ2B inh 56µM, Sfp PPTase inh inconclusive, G9a inh inconclusive
COc1ccc(/C=C2\SC(=S)N(NS(=O)(=O)c3ccc(C)cc3)C2=O)c(OC)c1	BAZ2B inh inconclusive, PLK1 PBD block inconclusive, JMJD2A Tudor inh 56.2µM
Cc1nc(Nc2ccc(C(=O)O)cc2)nc(Nc2ccc(C(=O)O)cc2)c1[N+](=O)[O-]	G9a inh 45µM
CCOC(=O)N1CCN(C2=C(NS(=O)(=O)c3ccccc3)C(=O)c3ccccc3C2=O)CC1	BAZ2B inh 31.6µM, HP1b chromo inh inconclusive, G9a inh 35.5µM, JMJD2A Tudor inh inconclusive
